Measured values: PubChem BioAssay AID2314 (National Center for Advancing Translational Sciences (NCATS), 2010)
Out of some 300,000 compounds screened, about 37,000 (12%) were called active. The sample holds actives, similar compounds and a random draw of the others, so the mix is not that of the screen. Cut-off read from the data, not from the text of the source: active = max response mostly above about 13% (no sharp cut-off); inactive = mostly below about 14%.

Assay: Cycloheximide Counterscreen for Small Molecule Inhibitors of Shiga Toxin; note: read at 38.3 µM for the half of the compounds with a filed dose; 0% is about no effect
Settings: cell reporter, cycloheximide protein synthesis inhibition counterscreen; hits give high values

**Q.** For `CCC1=C(OC(=O)N(CC)CC)N2C(=O)OC(=NCCc3c[nH]c4ccccc34)[C@]2(C)[C@H]2C1=CC[C@H]1C(=O)N(CC)C(=O)[C@H]12`, which max response is on record?
**A.** -4.31% (inactive)

**Q.** With `NC1=NC(=O)C(Cc2cccc(Cl)c2Cl)S1` (stereo not given) as the molecule, how does the max response read?
**A.** -1.63% (inactive)

**Q.** Which max response does the source give for `Cc1ccc(C)c(NC(=S)NNC(=O)c2csc(C)c2)c1` here?
**A.** 10.1% (inactive)

**Q.** With `O=C(Nc1cccc(C(F)(F)F)c1)c1ccc(N2CCNCC2)c([N+](=O)[O-])c1` as the molecule, how does the max response read?
**A.** 0.923% (inactive)

**Q.** With `O=C(NCCCN1CCOCC1)c1ccccc1NS(=O)(=O)c1ccc(Br)cc1` as the molecule, how does the max response read?
**A.** 2.08% (inactive)

**Q.** With `CC(=O)Nc1ccc(Nc2c([N+](=O)[O-])cc(S(C)(=O)=O)cc2[N+](=O)[O-])cc1` as the molecule, how does the max response read?
**A.** -3.33% (inactive)

**Q.** Which max response does the source give for `CCOCc1nnc(NC(=O)CCS(=O)(=O)Cc2ccccc2)s1` here?
**A.** -1.02% (inactive)

**Q.** With `CCNC(=O)CCc1nc(-c2ccc(C)cc2)no1` as the molecule, how does the max response read?
**A.** 18.6% (active)

**Q.** With `COc1ccc(N=C(C)c2sc3ccccc3c2O)cc1` as the molecule, how does the max response read?
**A.** 43.2% (active)

**Q.** For `COCCCN1C(=O)c2ccc(C(=O)Nc3ccc(OC)cc3OC)cc2C1=O`, which max response is on record?
**A.** 0.803% (inactive)

**Q.** Which max response does the source give for `CN1CCNC(=O)C1CC(=O)NCCC1=CCCCC1` (stereo not given) here?
**A.** 6.87% (inactive)

**Q.** With `CCN(CC(=O)NCCCN1CCOCC1)S(=O)(=O)c1cc(Cl)ccc1Cl` as the molecule, how does the max response read?
**A.** 5.99% (inactive)

**Q.** For `COc1ccc(S(=O)(=O)N2CCN(c3ncnc4c(-c5ccccc5)nsc34)CC2)cc1`, which max response is on record?
**A.** -2.92% (inactive)

**Q.** Which max response does the source give for `CC(=O)c1cccc(OCc2cc(C(=O)NC(C)Cc3cccnc3)no2)c1` (stereo not given) here?
**A.** 23% (active)

**Q.** Which max response does the source give for `COc1ccc(Cl)cc1NC(=O)NCC1CCN(Cc2ccccc2F)CC1` here?
**A.** -0.34% (inactive)

**Q.** With `CCn1c(SCC(=O)NC2CC2)nnc1-c1ccccn1` as the molecule, how does the max response read?
**A.** 7.07% (inactive)

**Q.** With `CCOCCCNCc1cc(Br)ccc1OCC` as the molecule, how does the max response read?
**A.** 1.32% (inactive)

**Q.** Which max response does the source give for `COc1ccc(-c2[nH]ncc2CN(Cc2nccn2C)C(C)C)cc1F` here?
**A.** 0.417% (inactive)

**Q.** For `COc1ccc(N(CC(=O)NC2CCCCC2)C(=O)CNC(=O)c2ccco2)c(OC)c1`, which max response is on record?
**A.** 1.11% (inactive)

**Q.** Which max response does the source give for `CCC(C)[C@H](NC(=O)N1c2ccccc2NC(=O)[C@@H]1C(C)C)C(=O)N[C@@H](Cc1ccccc1)C(=O)O` (stereo not given in full) here?
**A.** 1.02% (inactive)

**Q.** For `CC(C)CC(COCc1ccc(Cl)cc1)N1CCN(C(=O)c2ccc(C(F)(F)F)cc2)CCC1=O` (stereo not given), which max response is on record?
**A.** -2.17% (inactive)

**Q.** For `O=C(CSc1nnc(-c2ccccc2)o1)N1CCOCC1`, which max response is on record?
**A.** -2.26% (inactive)

**Q.** With `CCn1c(SCC(=O)c2ccc(Cl)s2)nnc1-c1cccs1` as the molecule, how does the max response read?
**A.** 24.2% (active)

**Q.** With `CC1=C(C(=O)OC2CCCCC2)C(c2cccnc2)n2ncnc2N1` (stereo not given) as the molecule, how does the max response read?
**A.** -3.65% (inactive)

**Q.** For `COC(=O)Nc1ccc(S(=O)(=O)Nc2cc(OC)nc(OC)n2)cc1`, which max response is on record?
**A.** 8.38% (inactive)
